Screening results as filed in PubChem BioAssay.
Compounds with a hit are over-represented: about 8.1% of the library has one in this group of screens.
PINK1 modulator – A Quantitative High throughput Screen to Identify Chemical Modulators of PINK1 Expression; PINK1 immunofluorescence, high-content cytometry, 24 h; 410,000 compounds, 0.2% hits; Potency, µM (highest dose often 76.6 µM), for the others: at the highest dose activation (PINK1 increase), hits mostly activators; active means well fitted activation curve with a large enough effect; inconclusive means small, poorly fitted or top-dose-only effect; cell line not stated here; further: % of control where 0% means no effect; nearly all actives have a fitted effect of over 65% in size
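Decision-based qHTS: stable cells, 24 h exposure to five compound concentrations, CCCP as control. Fixed cells stained for PINK1 plus nuclear, mitochondrial and cell markers, cytometer read.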
ClpP mod – qHTS Assay for Activators of ClpP. ATP-dependent Clp protease proteolytic subunit (Bacillus subtilis (strain 168)), P80244. purified B. subtilis ClpP, FRET peptide cleavage, 20 min. Potency, µM (top dose mostly 57.5 µM), without a hit: top-dose activity change, negative = active. 340,000 compounds, 1.9% hits; active means well fitted falling curve with a large enough effect; inconclusive means small, poorly fitted or top-dose-only effect; inactive means no such curve, though single readings can be large or run the other way; further: the source files actives as falling curves though it sought activators and does not explain the sign; nearly all actives have a fitted effect of over 65% in size
Target sequence (P80244 whole entry, looked up): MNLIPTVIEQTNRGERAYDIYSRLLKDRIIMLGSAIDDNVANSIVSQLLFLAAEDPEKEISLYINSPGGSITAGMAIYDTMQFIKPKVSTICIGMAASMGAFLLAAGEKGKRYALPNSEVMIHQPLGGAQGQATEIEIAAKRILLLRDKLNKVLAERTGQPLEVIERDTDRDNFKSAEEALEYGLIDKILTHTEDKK
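Buffer: 100 mM Tris/HCl pH8, 100 mM KCl, 0.05% low protease BSA, 2.5% glycerol, 0.01% Tween-20. ClpP 10 microg/mL final; 20 min RT; delta FRET normalized to ADEP and DMSO controls.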
RORg inh – qHTS for inhibitors of ROR gamma transcriptional activity; 310,000 compounds, 5.4% hits; Potency, µM (top dose mostly 53.6 µM), for inactives: at the highest dose activity change, negative = inhibition, hits mostly inhibitors; Nuclear receptor ROR-gamma (Mus musculus), P51450; AID 2551, 2010; Drosophila S2 Gal4-RORgamma UAS-luciferase reporter, 20 h; further: on the % scale 0 is the no-effect control and ±100 the full control effect; nearly all actives have a fitted effect of over 60% in size
Target sequence (P51450 whole entry, looked up, the tested form may be a part): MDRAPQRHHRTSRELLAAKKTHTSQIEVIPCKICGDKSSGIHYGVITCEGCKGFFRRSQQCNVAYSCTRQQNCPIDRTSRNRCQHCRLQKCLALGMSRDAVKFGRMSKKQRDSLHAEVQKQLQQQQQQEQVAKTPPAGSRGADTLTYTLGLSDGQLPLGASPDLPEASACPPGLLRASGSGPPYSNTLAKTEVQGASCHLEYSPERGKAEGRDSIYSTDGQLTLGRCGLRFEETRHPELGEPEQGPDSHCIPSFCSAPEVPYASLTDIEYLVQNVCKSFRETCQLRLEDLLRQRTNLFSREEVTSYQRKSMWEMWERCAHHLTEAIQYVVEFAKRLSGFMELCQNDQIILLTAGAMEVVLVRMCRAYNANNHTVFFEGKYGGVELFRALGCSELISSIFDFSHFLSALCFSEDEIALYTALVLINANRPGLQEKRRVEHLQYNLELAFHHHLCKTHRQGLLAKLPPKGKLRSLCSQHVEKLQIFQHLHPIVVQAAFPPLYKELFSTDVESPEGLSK
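Luminescence from a UAS-regulated Photinus luciferase reporter in stably transfected Drosophila Schneider cells is measured; decreased signal marks ROR gamma inhibition. Fusion expression is induced by 700 uM copper sulfate for 20 hr.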
Epigenetic reg – Quantitative High-Throughput Screen for Regulators of Epigenetic Control. murine LDR cells, GFP reporter derepression, 30 h. Potency, µM (top dose mostly 53.9 µM), for the others: top-dose GFP activation, usual class: activators. 280,000 compounds, 0.2% hits. AID 1865, 2009; further: % of control where 0% means no effect; nearly all actives have a fitted effect of over 60% in size
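In this reporter-derepression format, murine cells bearing a silenced integrated CMV-GFP locus incubate with test compound (30 h, 37 C), then are washed and imaged; fluorescent objects of 20–120 um count as induced cells.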
Sfp inh – qHTS Assay for Inhibitors of Bacillus subtilis Sfp phosphopantetheinyl transferase (PPTase) | 4'-phosphopantetheinyl transferase ffp (Bacillus subtilis), Q9F4F7 | Biochemical Sfp PPTase activity, qHTS | AID 1490, 2009 | 310,000 compounds, 3.5% hits | Potency, µM, inactives show largest response in the series, negative = inhibition, most hits filed as inhibitors;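 further: the enzyme is Sfp with the accession as filed and its product quenches rhodamine fluorescence; 0% = enzyme reaction without inhibitor and -100% = no enzyme wells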
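Buffer: 50 mM Hepes-Na pH 7.6, 10 mM MgCl2, 0.01% Nonidet P-40, 0.01% BSA. Enzyme 15 nM, pre-exposed to compound 15 min; substrates then added and fluorescence change tracked over 30 min.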
VP16 counter – VP16 counterscreen qHTS for inhibitors of ROR gamma transcriptional activity | Drosophila S2 Gal4-VP16 UAS-luciferase, luminescence, 20 h | Potency, µM (series often up to 53.6 µM), for the others: at the top dose activity, negative = inhibition, hits mostly inhibitors | 310,000 compounds, 3.5% hits | AID 2546, 2010;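 further: Gal4-VP16 expression switched on by copper sulfate through the metallothionein promoter; on the % scale 0 is the no-effect control and ±100 the full control effect; nearly all actives have a fitted effect of over 50% in size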
ClpP validation – qHTS Assay for Activators of ClpP: Hit Validation of Inhibitors; shares compounds with ClpP mod; purified B. subtilis ClpP, FRET-FV substrate cleavage, 20 min; Potency, µM (highest dose often 57.5 µM), for inactives: top-dose activity change, negative = inhibition, actives largely listed as inhibitors; 470 compounds, 40% hits; AID 743245, 2014; further: on the % scale 0 is the no-effect control and ±100 the full control effect; nearly all actives have a fitted effect of over 70% in size
* hit, by the source's call; [ ] = another dose, or the depositor's remark. Unless noted, the call rests on the fitted dose curve; in most records, active means well fitted curve in the direction sought with a large enough effect; inconclusive means small, poorly fitted or top-dose-only effect, or another doubt; inactive means no such curve, though single readings can be large; an effect the other way counts as inactive or inconclusive. Potency means the concentration at half of the fitted maximal effect.

O=C(CN1CCN(Cc2ccccc2)CC1)NCCc1ccccc1 was read as PINK1 modulator -0.7%, ClpP mod 6.31µM*, RORg inh 3.7%, Sfp inh 0.0%, VP16 counter 3.9% and ClpP validation 0.6%.
Screening Cc1ccc(OCC(=O)N/N=C\c2ccc(-c3cccc(C(=O)O)c3)o2)c(C)c1 returned PINK1 modulator 5.8%, ClpP mod inconclusive, RORg inh 22.2%, Epigenetic reg -1.1%, Sfp inh inconclusive and VP16 counter -11.8%.
For COCCCNC(=O)c1c(N)n(-c2cccc(S(N)(=O)=O)c2)c2nc3ccccc3nc12 the results were PINK1 modulator 0.4%, ClpP mod 8.91µM*, RORg inh -13.2%, Epigenetic reg -1.1%, Sfp inh 3.1%, VP16 counter -6.4% and ClpP validation inconclusive.
For CC(C)Oc1ccccc1C1Nc2ccccc2C(=O)N1c1ccc2c(c1)OCCO2 (stereo not drawn) the results were PINK1 modulator -0.4%, ClpP mod inconclusive, RORg inh -34.8%, Epigenetic reg 1.9%, Sfp inh -4.6% and VP16 counter 6.5%.
Cc1ccc(CNC(=O)C2CCCN(C(=O)Nc3ccc(F)cc3)C2)cc1 (stereo not drawn) was read as PINK1 modulator -0.1%, RORg inh -7.5%, Sfp inh 0.8% and VP16 counter 0.6%.
`C#C[C@]1(O)CC[C@H]2[C@H]3CCc4cc(O)ccc4[C@@H]3CC[C@@]21C` gave RORg inh -0.6%, Sfp inh 0.8% and VP16 counter 3.5%.
CCOc1ccccc1CNC(=O)c1cnc2sc(N3CCCCCC3)nn2c1=O was read as PINK1 modulator 1.2%, ClpP mod 3.16µM*, Epigenetic reg 0.0% and ClpP validation -4.9%.
Screening CCCCCCCC(=O)N/N=C(\C)c1ccc(N)cc1 returned RORg inh 19.3%, Epigenetic reg -1.2%, Sfp inh 14.2% and VP16 counter -14.8%.
Cc1ccc2nc(-c3ccc(NC(=O)CN4C(=O)c5ccccc5C4=O)cc3)sc2c1 was read as PINK1 modulator 5.2%, ClpP mod inconclusive, RORg inh inconclusive, Epigenetic reg 1.0%, Sfp inh -4.8% and VP16 counter inconclusive.
Screening COc1ncc2nc(-c3cccs3)c(=O)n(C)c2n1 returned PINK1 modulator -0.8%, RORg inh -31.1%, Sfp inh -1.0% and VP16 counter 4.0%.
Screening Cc1cccn2c(=O)c3cc(C(=O)NC4CCCC4)c(=N)n(C4CCCC4)c3nc12 returned PINK1 modulator 6.1%, ClpP mod inconclusive, RORg inh -19.0%, Epigenetic reg -0.8%, Sfp inh -2.4% and VP16 counter 12.7%.
Screening CCCNC(=O)c1cnc2sc(N3CCCCCC3)nn2c1=O returned PINK1 modulator -0.3%, ClpP mod 3.16µM*, Epigenetic reg 2.5% and ClpP validation 1.1%.
O=C(O)c1c(Cl)c(Cl)c(Cl)c(Cl)c1C(=O)N1CCOCC1 was read as PINK1 modulator -0.2%, ClpP mod -1.3%, RORg inh -20.4%, Epigenetic reg -1.1%, Sfp inh inconclusive and VP16 counter 7.3%.
Screening COc1ncc2nc(-c3ccc(F)cc3)c(=O)n(CCC#N)c2n1 returned PINK1 modulator -0.4%, RORg inh -9.2%, Sfp inh 3.6% and VP16 counter 3.1%.
For COc1ccc(NC2=CC(c3ccc(F)cc3)N(c3ccc(OC)cc3)C2=O)cc1 (stereo not drawn) the results were PINK1 modulator 29.3%, ClpP mod 93.9%, RORg inh 3.4%, Epigenetic reg -3.0%, Sfp inh 12.7%, VP16 counter -0.8% and ClpP validation inconclusive.
Cc1ccc(C)c(N(CC(=O)Nc2ccc(-c3nc4ccc(C)cc4s3)cc2)S(C)(=O)=O)c1 was read as PINK1 modulator inconclusive, ClpP mod 10µM*, RORg inh inconclusive, Epigenetic reg 12.1%, Sfp inh 15.8%, VP16 counter -23.7% and ClpP validation 30.6µM*.
For CCOc1cc(Cl)c(S(=O)(=O)n2cc(C)nc2CC)cc1Cl the results were PINK1 modulator 1.2%, ClpP mod 1.4% and Epigenetic reg -0.2%.
Cc1ccc(S(=O)(=O)Nc2nnc(C(C)(C)C)s2)cc1 was read as PINK1 modulator 2.4%, ClpP mod 0.1%, RORg inh -12.4%, Sfp inh -56.3% and VP16 counter 5.5%.
`Cn1c(=O)c2c(-c3ccc(Cl)cc3)n(Cc3ccc(Cl)cc3)cc2n(C)c1=O` gave PINK1 modulator -0.5%, ClpP mod 10µM*, Epigenetic reg -2.9% and ClpP validation 38.5µM*.
CC(=O)NC(=S)Nc1ccc(S(=O)(=O)N2CCOCC2)cc1 was read as PINK1 modulator 1.3%, RORg inh 23.3%, Epigenetic reg -2.7%, Sfp inh 14.0% and VP16 counter -2.9%.
For Nc1c(C(=O)NCCN2CCOCC2)c2nc3ccccc3nc2n1-c1cccc(F)c1 the results were PINK1 modulator 0.1%, ClpP mod 10µM*, RORg inh -7.5%, Epigenetic reg -2.7%, Sfp inh -3.5%, VP16 counter 6.7% and ClpP validation 21.7µM*.
Screening COc1ccc(-c2ccnc(-c3ccc(OCCCF)cc3)n2)cc1 returned PINK1 modulator 10.8%, ClpP mod 7.94µM*, RORg inh -15.0%, Epigenetic reg 5.9%, Sfp inh -27.6%, VP16 counter 2.7% and ClpP validation -6.8%.
For CCCCCNC(=O)C(c1cccc2ccccc12)n1c(=O)c(-c2cc3ccccc3[nH]2)nc2ccccc21 (stereo not drawn) the results were ClpP mod 38.2% and ClpP validation 6.9%.
Cc1oc(-c2cccc(Cl)c2)nc1CN1CCCC(C(=O)N2CCN(c3ccc(F)cc3)CC2)C1 (stereo not drawn) was read as PINK1 modulator 2.1%, ClpP mod -3.6% and Epigenetic reg 0.0%.
`CCOc1ccccc1CNC(=O)c1cnc2sc(N3CCOCC3)nn2c1=O` gave PINK1 modulator -0.4%, ClpP mod 2.82µM*, Epigenetic reg 1.5% and ClpP validation 0.0%.
COc1cc2c(cc1NC(=O)C(C)N1CCN(S(=O)(=O)c3ccc(C)c(C)c3)CC1)oc1ccccc12 (stereo not drawn) was read as PINK1 modulator 3.0%[38.3 µM], ClpP mod 3.16µM*, RORg inh -9.1%, Epigenetic reg -4.2%, Sfp inh 6.2%, VP16 counter -4.2% and ClpP validation inconclusive.
CCNc1ccc(C(=O)OCC(=O)N2CCCC2)cc1[N+](=O)[O-] was read as PINK1 modulator -0.1%, ClpP mod 97.6%, RORg inh 6.8%, Sfp inh 22.6%, VP16 counter 10.4% and ClpP validation -1.1%.
For Cc1nn2c(NCC(C)C)c3c(nc2c1-c1ccccc1)CCC3 the results were PINK1 modulator 28.7%[38.3 µM], ClpP mod 7.94µM*, RORg inh inconclusive, Epigenetic reg -1.2%, Sfp inh 0.7%, VP16 counter 5.5% and ClpP validation 4.85µM*.
